29 molecules from PubChem BioAssay (Tox21) can be followed below.

The nature of assay [1]: qHTS assay to identify small molecule antagonists of the estrogen receptor alpha (ER-alpha) signaling pathway using the BG1 cell line in the presence of 0.1 nM 17-beta-estradiol - cell viability counter screen (AID 1259241). Note: % is set by controls: 0 for no effect and ±100 for the full control effect; nearly all actives have a fitted effect of over 40% in size. The essentials:
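Viability in VM7Luc4E2 cells after 22 hr compound exposure under 0.1 nM 17beta-estradiol stimulation, by CellTiter-Fluor.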

Assay [2] in a line: qHTS assay to identify small molecule antagonists of the androgen receptor (AR) signaling pathway using the MDA cell line in the presence of 0.5 nM R1881 - cell viability counter screen (AID 1259242). Note: % is set by controls: 0 for no effect and ±100 for the full control effect; nearly all actives have a fitted effect of over 45% in size. The essentials: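 MDA-kb2 cells (MMTV-luciferase, AR/GR responsive) were treated with compounds plus 0.5 nM R1881 (final) for 16 hr at 37C, 0% CO2. Viability was then read in the same wells as live-cell protease fluorescence (CellTiter-Fluor, 30 min).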

Assay [3] in a line: qHTS assay to identify small molecule HDAC inhibitors (AID 1259364). Note: top concentration of the series differs between compounds; % is set by controls: 0 for no effect and ±100 for the full control effect; nearly all actives have a fitted effect of over 45% in size. The essentials:
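Wild-type HCT-116 cells, plated overnight at 37 C, exposed to compounds 2 hr at 37 C; luminogenic HDAC-Glo substrate then added 30 min at room temperature. Luminescence reports relative endogenous class I/II HDAC activity.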

Assay [4] can be described thus: qHTS assay to identify small molecule HDAC inhibitors - cell viability counter screen (AID 1259365). Note: series mostly up to about 92 µM; % is set by controls: 0 for no effect and ±100 for the full control effect; nearly all actives have a fitted effect of over 50% in size. The essentials: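 Cytotoxicity was gauged in wild-type HCT-116 cells after a brief 2hr treatment with DMSO-dissolved compounds at 37C and 5% CO2, using CellTiter-Glo luminescence developed for 30min at room temperature.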
In general terms: Quantitative high-throughput screening tests each substance at several concentrations.

The nature of assay [5]: qHTS assay to identify small molecule agonists of the sonic hedgehog signaling (Shh) pathway - cell viability counter screen (AID 1259366). For viability change, negative = cytotoxic: % is set by controls: 0 for no effect and ±100 for the full control effect. Note: nearly all actives have a fitted effect of over 50% in size. Note: potency is the fitted concentration of half-maximal effect. The essentials:
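Stable Gli1-Luc NIH/3T3 clone, 2,000 cells/well. Compound exposure 24hr at 37C. Read-out: CellTiter-Fluor fluorescence.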

Assay [6] is described as follows: qHTS assay to identify small molecule antagonists of the sonic hedgehog signaling (Shh) pathway - cell viability counter screen (AID 1259367). For viability change, negative = cytotoxic: % is set by controls: 0 for no effect and ±100 for the full control effect. Note: nearly all actives have a fitted effect of over 55% in size. Note: potency is the fitted concentration of half-maximal effect. A digest of the protocol: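 After a 4 hr settling period, 3T3 Gli1-Luc cells were treated with DMSO-dissolved chemicals and conditioned medium, kept 24 hr at 37C in 5% CO2, and assayed for viability by CellTiter-Fluor fluorescence following 1 hr reagent incubation.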

Assay [7] in a line: qHTS assay to identify small molecule agonists of the sonic hedgehog signaling (Shh) pathway (AID 1259368; calls by dose curve;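 note: NIH/3T3-derived 3T3Gli1-Luc cells carrying a stable Gli1-driven firefly luciferase reporter; series mostly up to about 92 µM; % is set by controls: 0 for no effect and ±100 for the full control effect; nearly all actives have a fitted effect of over 15% in size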). The essentials:
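NIH/3T3-derived 3T3Gli1-Luc cells with stably integrated Gli1-driven firefly luciferase, 2,000 cells/well, compounds added after 4 hr. Incubated 24 hr at 37C, 5% CO2; luminescence read after 30 min with luciferase reagent at room temperature.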

Assay [8] has as its target Estrogen receptor (Homo sapiens) (UniProt P03372). The assay is described as follows: qHTS assay to identify small molecule antagonists of the estrogen receptor alpha (ER-alpha) signaling pathway using the BG1 cell line in the presence of 0.1 nM 17-beta-estradiol (AID 1259244). Note: potency is the fitted concentration of half-maximal effect; nearly all actives have a fitted effect of over 50% in size. The essentials:
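VM7Luc4E2 cells (endogenous full-length ER-alpha, 4×ERE-luciferase), kept 5 days in phenol red-free, charcoal-stripped FBS medium; 4,000 cells/well. Compounds added with 0.1 nM (final) 17beta-estradiol, 22 hr at 37C; luminescence read with ONE-Glo after 30 min.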

Unmarked numbers belong to inactive results. Results filed as inconclusive are left out. Activity calls are given as the source filed them. Unless noted, calls come from the whole dose curve; as a rule, active = well fitted curve in the direction sought with a large enough effect in the repeat runs; inconclusive = weak or mixed curves; inactive = no such curve, though single readings can be large; an effect the other way counts as inactive or inconclusive.

Chain of Estrogen receptor (Homo sapiens) (P03372 whole entry, looked up): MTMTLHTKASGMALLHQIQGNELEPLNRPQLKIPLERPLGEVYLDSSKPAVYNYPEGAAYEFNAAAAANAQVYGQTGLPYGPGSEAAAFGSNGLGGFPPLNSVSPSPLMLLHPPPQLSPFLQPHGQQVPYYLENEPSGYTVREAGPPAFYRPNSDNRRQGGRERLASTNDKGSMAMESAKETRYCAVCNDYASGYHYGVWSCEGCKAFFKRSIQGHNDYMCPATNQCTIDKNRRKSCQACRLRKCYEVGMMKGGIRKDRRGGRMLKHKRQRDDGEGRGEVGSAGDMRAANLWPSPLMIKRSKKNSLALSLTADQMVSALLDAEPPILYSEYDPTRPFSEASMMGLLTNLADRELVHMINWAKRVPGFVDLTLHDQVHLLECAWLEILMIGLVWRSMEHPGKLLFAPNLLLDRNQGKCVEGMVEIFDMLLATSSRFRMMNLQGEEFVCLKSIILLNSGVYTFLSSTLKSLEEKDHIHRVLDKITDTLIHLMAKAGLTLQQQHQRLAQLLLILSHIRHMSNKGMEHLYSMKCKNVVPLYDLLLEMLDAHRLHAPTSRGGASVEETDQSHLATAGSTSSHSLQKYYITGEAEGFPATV

For the molecule `CC(C)=CCC[C@](C)(O)[C@@H]1CC=C(C)CC1`, the Potency result in assay [1], in assay [3], in assay [5], in assay [6] and in assay [7] was “inactive” in each case. In addition, the outcome in assay [2] and in assay [4] was inactive.

As to `CN1CCC[C@@H]1Cc1c[nH]c2ccc(CCS(=O)(=O)c3ccccc3)cc12`, the Potency entry in assay [1], in assay [3], in assay [5], in assay [6] and in assay [7] was “inactive” each time. The result in assay [2] and in assay [4] was inactive.

Take `O=CCCc1ccccc1`: the Potency entry in assay [1], in assay [3], in assay [5], in assay [6] and in assay [7] was “inactive” in each case. Besides, the outcome in assay [2] and in assay [4] was inactive.

Turning to `CC1=C(O)C(=O)OC1C` (stereo not given), the Potency entry in assay [1], in assay [3], in assay [5], in assay [6] and in assay [7] was “inactive” in each case. The result in assay [2] and in assay [4] was inactive.

`C=CCCC=C`: the Potency result in assay [1], in assay [3], in assay [5] and in assay [7] was “inactive” in each case. The result in assay [2] and in assay [4] was inactive.

`OCCN1CCN(CCO)CC1`: the Potency result in assay [1], in assay [3], in assay [5], in assay [6] and in assay [7] was “inactive” each time. Besides, the outcome in assay [2] and in assay [4] was inactive.

As for `CN(C)CCOc1ccccc1Cc1ccccc1`, the Potency result in assay [1], in assay [3], in assay [5] and in assay [7] was “inactive” in each case. Further, the result in assay [2] and in assay [4] was inactive.

Take `COC(=O)c1ccc(OC)cc1`: the Potency entry in assay [1], in assay [3], in assay [5], in assay [6] and in assay [7] was “inactive” in each case. For the same molecule, the outcome in assay [2] and in assay [4] was inactive.

Take `CC(C)=CCCC(C)CCOC=O` (stereo not given): the Potency entry in assay [1], in assay [3], in assay [5] and in assay [7] was “inactive” each time. For the same molecule, the outcome in assay [2] and in assay [4] was inactive.

Regarding `Cc1ccc(C=O)s1`, the Potency entry in assay [1], in assay [3], in assay [5], in assay [6] and in assay [7] was “inactive” in each case. For the same molecule, the result in assay [2] and in assay [4] was inactive.

In the case of `CCN(CC)C(=O)N(CC)CC`, the Potency entry in assay [1], in assay [3], in assay [5] and in assay [7] was “inactive” throughout. The outcome in assay [2] and in assay [4] was inactive.

Turning to `CCC(=O)c1ccc2c(c1)N(CCCN(C)C)c1ccccc1S2`, the result in assay [2] and in assay [4] was inactive. Further, the Potency result in assay [3], in assay [5] and in assay [7] was “inactive” each time.

Turning to `CCOC(=O)COc1ccc2c(c1)CC(NCC(O)c1cccc(Cl)c1)CC2` (stereo not given), the result in assay [2] and in assay [4] was inactive. The Potency entry in assay [3] and in assay [7] was “inactive” each time. The Potency in assay [5] was 21.9 µM (active); in assay [6], 27.5 µM (active).

For the molecule `C=CC1CO1` (stereo not given), the Potency entry in assay [1], in assay [3], in assay [5], in assay [6] and in assay [7] was “inactive” throughout. The outcome in assay [2] and in assay [4] was inactive.

With `CCOc1ccccc1N`, the Potency result in assay [1], in assay [3], in assay [5], in assay [6] and in assay [7] was “inactive” throughout. Moreover, the Potency in assay [8] was 30.4 µM (active). Further, the molecule was classed as inactive in assay [4].

Take `CC[C@H]1CC[C@H](NCc2cc3c(cc2OC)[C@H]2C[C@H]2C(=O)N3C)[C@H](c2ccccc2)N1`: the outcome in assay [2] and in assay [4] was inactive. In addition, the Potency entry in assay [3] and in assay [7] was “inactive” each time. For the same molecule, the Potency in assay [6] was 8.63 µM (active).

`COc1cc(Cl)ccc1Cl`: the Potency entry in assay [1], in assay [3], in assay [5], in assay [6] and in assay [7] was “inactive” throughout. The outcome in assay [2] and in assay [4] was inactive.

`O=C1Nc2ccc([N+](=O)[O-])cc2C1=O`: the Potency entry in assay [1], in assay [3], in assay [5] and in assay [7] was “inactive” each time. In addition, the result in assay [2] and in assay [4] was inactive.

`Cc1ccc(C(C)C)cc1O`: the Potency result in assay [1], in assay [3], in assay [5], in assay [6] and in assay [7] was “inactive” each time. The outcome in assay [2] and in assay [4] was inactive.

`CC(C)Nc1nc(N)nc(Cl)n1`: the Potency result in assay [1], in assay [3], in assay [5], in assay [6] and in assay [7] was “inactive” throughout. The outcome in assay [2] and in assay [4] was inactive.

On to `O=C1CCC(C2CCCCC2)CC1`, for which the Potency entry in assay [1], in assay [3], in assay [5], in assay [6] and in assay [7] was “inactive” throughout. Besides, the result in assay [2] and in assay [4] was inactive.

As to `C1CSCCS1`, the Potency result in assay [1], in assay [3], in assay [5], in assay [6] and in assay [7] was “inactive” throughout. For the same molecule, the outcome in assay [2] and in assay [4] was inactive.

As to `O=C(O)C(=O)Cc1c[nH]c2ccccc12`, the Potency entry in assay [1], in assay [3], in assay [5], in assay [6] and in assay [7] was “inactive” in each case. The outcome in assay [2] and in assay [4] was inactive.

Turning to `CCCCOc1cc(C(=O)NCCN(CC)CC)c2ccccc2n1`, the Potency entry in assay [1], in assay [3], in assay [6] and in assay [7] was “inactive” each time. Besides, the result in assay [2] and in assay [4] was inactive.

As for `Cc1cn([C@@H]2O[C@H](CO)[C@@H](O)[C@@H]2F)c(=O)[nH]c1=O`, the Potency entry in assay [1], in assay [3], in assay [5], in assay [6] and in assay [7] was “inactive” in each case. Also, the outcome in assay [2] and in assay [4] was inactive.

Turning to `Cc1nc(-c2ccccn2)ncc1C(=O)Nn1cc(C)c2cc(F)ccc21`, the Potency entry in assay [1], in assay [3], in assay [5], in assay [6] and in assay [7] was “inactive” each time. For the same molecule, the result in assay [2] and in assay [4] was inactive.

For the molecule `NC(Cc1ccc(F)cc1)C(=O)O` (stereo not given), the figures for the activity change, negative = cytotoxicity in assay [1] and in assay [4] were 0.956% [at 8.39 µM] and 4.97% [at 8.39 µM], respectively. Moreover, the viability change, negative = cytotoxic in assay [2] is 3.8% [at 8.39 µM]; in assay [5], -12.8% [at 8.39 µM]. Moreover, in assay [3], the activity change, negative = inhibition is -2.41% [at 8.39 µM]. The activity change in assay [7] was 0.322% [at 8.39 µM, active compounds read high].

Turning to `CCCCCCCCCC#N`, the Potency result in assay [1], in assay [3] and in assay [7] was “inactive” throughout. Besides, the result in assay [2] and in assay [4] was inactive. For the same molecule, the Potency in assay [6] was 60.8 µM (active).

Take `CC(C)C[C@H](NC(=O)OCC1c2ccccc2-c2ccccc21)C(=O)O`: the Potency result in assay [1], in assay [3], in assay [5], in assay [6] and in assay [7] was “inactive” in each case. The outcome in assay [2] and in assay [4] was inactive.
